Consider 40 compounds from PubChem BioAssay (Tox21).

Records with an inconclusive call do not appear. Entries that show only a call come without a potency. Calls of active or inactive are those of the source. Calls come from the whole dose curve; as a rule, active = well fitted curve in the direction sought with a large enough effect in the signal ratio in the repeat runs (not every such curve was filed as active); inconclusive = weak or mixed curves, or effect the other way; inactive = no such curve, though single readings can be large or run the other way; the % refers to the signal ratio.

In the assay the target is Estrogen receptor (Homo sapiens) (UniProt P03372). Description: qHTS assay to identify small molecule antagonists of the estrogen receptor alpha (ER-alpha) signaling pathway (AID 743069). The settings on record: HEK293 ER-alpha-UAS-bla, beta-lactamase ratio, antagonist mode; series mostly up to 69.4 µM. An excerpt: National Center for Advancing Translational Sciences [NCATS]
Chain of Estrogen receptor (Homo sapiens) (P03372 whole entry, looked up): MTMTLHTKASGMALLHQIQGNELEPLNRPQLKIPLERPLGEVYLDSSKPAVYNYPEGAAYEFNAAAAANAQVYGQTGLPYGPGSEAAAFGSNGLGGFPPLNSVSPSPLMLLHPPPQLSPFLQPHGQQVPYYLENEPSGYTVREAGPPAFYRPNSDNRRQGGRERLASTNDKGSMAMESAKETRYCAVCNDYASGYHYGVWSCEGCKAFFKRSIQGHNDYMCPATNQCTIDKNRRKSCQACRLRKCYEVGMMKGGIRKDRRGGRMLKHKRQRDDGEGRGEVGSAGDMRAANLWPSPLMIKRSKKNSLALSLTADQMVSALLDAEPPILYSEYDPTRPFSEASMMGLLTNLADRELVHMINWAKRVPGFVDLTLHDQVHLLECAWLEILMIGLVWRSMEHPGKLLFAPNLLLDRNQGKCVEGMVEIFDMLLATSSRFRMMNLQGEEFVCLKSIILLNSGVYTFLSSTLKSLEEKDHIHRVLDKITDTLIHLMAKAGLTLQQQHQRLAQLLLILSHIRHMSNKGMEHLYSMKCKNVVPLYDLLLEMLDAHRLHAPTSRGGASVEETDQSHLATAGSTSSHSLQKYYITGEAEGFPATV
NIH Chemical Genomics Center [NCGC]
U.S. Environmental Protection Agency [EPA]
National Institutes of Environmental Health Sciences [NIEHS]
National Toxicology Program [NTP]
U.S. Food and Drug Administration [FDA]
Estrogen receptor (ER), a nuclear hormone receptor, plays an important role in development, metabolic homeostasis and reproduction. Two subtypes of ER, ER-alpha and ER-beta have similar expression patterns with some uniqueness in both types. Endocrine disrupting chemicals (EDCs) and their interactions with steroid hormone receptors like ER causes disruption of normal endocrine function. To identify the compounds that inhibit ER signaling, an ER-alpha-UAS-bla GripTiteTM cell line (Invitrogen, Carlsbad, CA, USA) containing a beta-lactamase reporter gene under the control of an Upstream Activator Sequence (UAS) stably integrated into HEK293 cells was used to screen the Tox21 10K compound library.
Tox21 Assay Protocol Summary:
ER-alpha-bla cells were cultured in assay medium containing 2% charcoal stripped FBS overnight in the culture flasks before the assay was performed. The cells were dispensed at 5,000 cells/5 uL of assay medium per well into black wall/clear-bottom 1536-well plates using a Multidrop Combi (ThermoFisher Scientific, Waltham, MA) dispenser. After the assay plates were incubated at a 37C and 5% CO2 for 4 hr, 23 nL of compounds dissolved in DMSO, positive controls or DMSO only was transferred to the assay plate by a Pintool station (Kalypsys, San Diego, CA), followed by addition of 1 uL of 17beta-estradiol in assay medium using a Flying Reagent Dispenser (Aurora Discovery, San Diego, CA). The plates were incubated at 37C and 5% CO2 for 18 hr. Then 1 uL of LiveBLAzerTM B/G FRET substrate was added using a Flying Reagent Dispenser, the plates were incubated at room temperature for 2 hours, and fluorescence intensity was measured by an Envision plate reader (PerkinElmer, Shelton, CT).
(In general: In qHTS, concentration-response curves come from the screen itself.)
On to `CC(C)CC(C)O` (stereo not given), for which the Potency entry was “inactive”.
As for `CNC(=O)Oc1ccc2c(c1)[C@]1(C)CCN(C)[C@@H]1N2C`, the Potency result was “inactive”.
Consider `C=CC(C)CCCC(C)(C)O` (stereo not given), for which the Potency entry was “inactive”.
Regarding `CC(=O)CC(C)(C)O`, the Potency result is “inactive”.
`CC(=O)Oc1ccc(C)cc1`: the Potency result was “inactive”.
For the compound `O=C(O)c1ccccc1C(=O)O`, the Potency result is “inactive”.
In the case of `OC1C(O)C(O)C(O)C(O)C1O` (stereo not given) it was “inactive”; in that of `CC1(C)S[C@@H]2[C@H](NC(=O)COc3ccccc3)C(=O)N2[C@H]1C(=O)O`, “inactive”.
The entry for `COc1ccc([N+](=O)[O-])cc1N` is “inactive”.
In the case of `Cc1ccc2ncccc2c1` it was “inactive”; in that of `CCCCCCCCCCCCCCCCO`, “inactive”; in that of `CC(=O)OCCOC(C)=O`, “inactive”.
As for `O=C(O)c1cc2ccccc2cc1O`, the Potency result is “inactive”.
`c1ccc2c(c1)Cc1ccccc1-2`: the Potency entry was “inactive”.
In the case of `CC(=O)OCc1ccco1` it was “inactive”.
For the compound `O=C(O)c1ccc(C(=O)O)c(C(=O)O)c1`, the Potency result is “inactive”.
Take `O=C(O)c1ccc(S(=O)(=O)N(Cl)Cl)cc1`: the Potency entry was “inactive”.
Consider `CC(C)=CCl`, for which the Potency entry was “inactive”.
The entry for `Brc1ccc(Br)c(Br)c1` is “inactive”; for `C=C(C)C(=O)OCC(C)C` it is “inactive”; for `CC(=O)CCC=C(C)C` it is “inactive”.
The entry for `CC1(C)NC(=O)NC1=O` is “inactive”.
In the case of `CC(C)(Oc1ccc(CCNC(=O)c2ccc(Cl)cc2)cc1)C(=O)O` it was “inactive”.
`CCCCCCCCCCCC(=O)OC`: the Potency result is “inactive”.
The entry for `COCCCN` is “inactive”; for `CCO[Si](CCC#N)(OCC)OCC` it is “inactive”.
As for `CN(C)c1ccc(O)c2c1C[C@H]1C[C@H]3[C@H](N(C)C)C(=O)C(C(N)=O)=C(O)[C@@]3(O)C(=O)C1=C2O`, the Potency entry is “inactive”.
The entry for `COc1ccc(C)cc1N` is “inactive”; for `CCCCC(C=O)CC` (stereo not given) it is “inactive”; for `CCCCCCC=O` it is “inactive”.
In the case of `CCNC(=S)NCC` it was “inactive”; in that of `COc1ccc(OC)cc1`, “inactive”; in that of `Cc1ccc(S(=O)(=O)N=C=O)cc1`, “inactive”.
In the case of `CSc1ccc(Cl)cc1` it was “inactive”.
Take `CC(CCl)OP(=O)(OC(C)CCl)OC(C)CCl` (stereo not given): the Potency result is “inactive”.
The entry for `O=C(O)Cn1c(=O)n(Cc2ccc(Br)cc2F)c(=O)c2ccc(Cl)cc21` is “inactive”; for `Cc1ccc([N+](=O)[O-])cc1S(=O)(=O)O` it is “inactive”; for `O=[N+]([O-])c1ccc2nc[nH]c2c1` it is “inactive”.
The entry for `CCCCCC(=O)O` is “inactive”; for `CCNc1cccc(C)c1` it is “inactive”.
